# Screens (PubChem BioAssay)
# DAGLB inhibitor = diacylglycerol lipase beta (human) inhibition; HEK293T DAGLB membrane lysate, EnzChek fluorogenic substrate; inhibition, % at 5.17 µM; actives 0.059% (n = 340,000); AID 504411; in the data active = inhibition above about 34%;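 also: 0% = enzyme with vehicle and 100% = wells lacking enzyme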
# NadD block = blocks S. aureus nicotinate mononucleotide adenylyltransferase. actives 0.78% (n = 360,000). AID 602399. purified NadD enzyme, colorimetric absorbance read-out. inhibition, % at 20 µM; in the data active = inhibition above about 26%
# ARNT TACC3 PPI = ARNT/TACC3 interaction disruption. actives 0.66% (n = 390,000). Q9Y6A5. AlphaScreen His-ARNT PAS-B/GST-TACC3 binding, luminescence; TACC3 fragment carries E629A point mutation. inhibition, % at 9.99 µM. AID 623870;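 active = mean inhibition of replicates at least 50% and at least half of replicates each reaching 50%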;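 also: 0% = complete ARNT plus TACC3 wells and 100% = ARNT alone without TACC3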
# Neddylation inh = inhibitors of human cullin neddylation. actives 0.58% (n = 360,000). AID 651699. inhibition, % at 25 µM. TR-FRET cullin neddylation, biochemical; in the data active = inhibition above about 36%
# sPLA2-III inh = Blocks human group III sPLA2 activity. Q9NZ20. QFRET BODIPY PC-A2 liposome hydrolysis, fluorescence. inhibition, % at 12.2 µM. actives 0.56% (n = 370,000). AID 743126;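 active = inhibition above mean plus 3 SD of compounds lying within the high and low control bounds, cut at about 19% in these data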;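 also: 0% = median of test compound wells and 100% = no enzyme DMSO wells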
# Target sequence (Q9NZ20 whole entry, looked up): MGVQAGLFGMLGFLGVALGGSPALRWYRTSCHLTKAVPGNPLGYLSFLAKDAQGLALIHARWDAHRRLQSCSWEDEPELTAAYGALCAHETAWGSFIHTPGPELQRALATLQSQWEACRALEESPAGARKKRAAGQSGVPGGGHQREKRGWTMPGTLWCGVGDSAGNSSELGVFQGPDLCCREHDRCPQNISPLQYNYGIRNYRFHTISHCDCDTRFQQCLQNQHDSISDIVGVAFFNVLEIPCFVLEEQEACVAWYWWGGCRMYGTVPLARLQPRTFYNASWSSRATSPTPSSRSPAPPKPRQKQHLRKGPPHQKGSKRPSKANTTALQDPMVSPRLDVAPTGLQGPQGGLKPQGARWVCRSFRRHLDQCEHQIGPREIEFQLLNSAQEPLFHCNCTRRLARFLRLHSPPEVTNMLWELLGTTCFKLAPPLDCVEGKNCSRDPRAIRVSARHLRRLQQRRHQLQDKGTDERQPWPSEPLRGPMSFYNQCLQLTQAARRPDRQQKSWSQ
# sPLA2 confirm = human GIII-sPLA2 inhibition, confirmation | AID 743280 | shares compounds with sPLA2-III inh | inhibition, % at 12.2 µM | recombinant hGIII-sPLA2, BODIPY PC-A2 QFRET fluorescence | actives 34% (n = 2,000);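 active = mean inhibition across triplicates above the hit cutoff set in the earlier primary screen, cut at about 19% in these data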;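 also: 0% = enzyme with DMSO and 100% = DMSO wells lacking enzyme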
# BODIPY interf = 535nm fluorescence interference, HGIII-sPLA2 counter-screen. shares compounds with sPLA2-III inh. BODIPY FL product fluorescence interference, QFRET. inhibition, % at 12.2 µM. actives 8.5% (n = 2,000);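 active = average inhibition above the solvent-only control mean plus 3 SD, cut at about 6% in these data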;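 also: 0% = DMSO with substrate plus product and 100% = DMSO with substrate alone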
# BODIPY interf DR = counter-screen for HGIII-sPLA2 inhibitors: 535nm fluorescence interference, dose response | shares compounds with sPLA2-III inh | BODIPY FL product fluorescence interference, cell-free | IC50, µM | 240 tested, under 10 active | AID 743455;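 active = IC50 at or below 10 µM; inactive = IC50 above 10 µM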
# Active calls of the source: *; . = not tested or not shown. Rows were chosen to be rich in hits. Some 2% of all compounds tested hit in one or more screens of this group.
SMILES,DAGLB inhibitor,NadD block,ARNT TACC3 PPI,Neddylation inh,sPLA2-III inh,sPLA2 confirm,BODIPY interf,others
CC(=O)N(C)C[C@H]1Oc2ncc(C#Cc3ccccc3)cc2C(=O)N([C@H](C)CO)C[C@H]1C,.,.,2,.,.,.,.,
CCOc1ccccc1NC(=S)N1CCN(c2ccccc2)CC1,-7,0,14,-2,24*,26*,-4,
O=C(C[C@H]1CC[C@H]2[C@@H](COC[C@@H](O)CN2C(=O)c2ccccc2F)O1)N1CCCCC1,.,.,-2,.,.,.,.,
O=C(N[C@H]1CC[C@@H](CCNS(=O)(=O)c2ccccc2)O[C@H]1CO)c1cccc(F)c1,.,.,12,.,.,.,.,
S=c1[nH]nc(-c2cccs2)n1Cc1ccccc1,0,0,3,.,20*,21*,3,
CCC(=O)N(C)C[C@H]1Oc2ncc(C#CCc3ccccc3)cc2C(=O)N([C@@H](C)CO)C[C@@H]1C,.,.,-4,.,.,.,.,
Nc1[nH]c(N=NC(=O)c2ccccc2)c2ccccc12,0,-7,-4,11,-3,.,.,
Cc1cccc(NC(=S)NNC(=O)c2ccc3c(c2)OCO3)c1,1,0,4,6,23*,43*,0,BODIPY interf DR=>122
COC(=O)CNC(=O)CCC(=O)N1CCN(C(c2ccccc2)c2ccccc2)CC1,2,-9,0,-2,15,.,.,
CN(C)CC(=O)N[C@H]1CC[C@H](CC(=O)NCc2ccc(Cl)cc2)O[C@H]1CO,.,.,-7,.,.,.,.,
COC(=O)CCC(=O)OC1(C)C(=O)C=C2C=C(C3CC3)N(CCc3c[nH]c4ccccc34)C=C2C1=O (configuration not stated),3,2,7,-49,-8,.,.,
CCn1c(=N)c(S(=O)(=O)c2ccc(C)cc2)cc2c(=O)n3ccccc3nc21,.,.,.,.,3,.,.,
COCC(=O)Nc1ccc2c(c1)C(=O)N(C)C[C@H](OC)[C@H](C)CN(C(=O)Cc1cccnc1)[C@H](C)CO2,.,.,1,.,.,.,.,
O=C(NNC(=S)NC(=O)c1ccccc1Cl)c1cccc([N+](=O)[O-])c1,-1,-5,-20,-40,25*,37*,-1,BODIPY interf DR=>122
O=C(COC(=O)c1cc(=O)c2ccccc2o1)Nc1ccc2ccccc2c1,-3,-2,-6,-5,22*,2,-3,
COc1ccc(C(=O)NNC(=S)NC(=O)c2ccc(OC)cc2)cc1,1,4,0,0,20*,26*,-10,
O=C(NCCS(=O)(=O)NCc1ccccc1)c1ccccc1,0,0,1,-1,19*,-1,-5,
COc1cc(OC)c(C2C(C#N)=C(C)NC(C)=C2C#N)c(C(=O)O)c1,0,-3,4,32,24*,1,-5,
NC(=S)N/N=C/c1cc([N+](=O)[O-])ccc1Cl,-1,10,-2,-44,20*,13,0,
CN(Cc1ccccc1)C(=O)c1c[nH]c2ccc(S(=O)(=O)N3CCOCC3)cc2c1=O,2,-22,.,27,20*,-4,-6,
C#CC[N+](C)(C)CCCCCCCCCCCC,4,-5,-1,4,23*,-6,-33,
Nc1c(C(=O)Nc2ccccc2F)sc2nc(-c3ccco3)ccc12,5,13,1,.,19*,10,-5,
CCOC(=O)c1sc(NC(=S)NC(=O)c2ccco2)nc1C,-1,7,.,-368,27*,15,2,
O=S1(=O)CCS(=O)(=O)C1c1ccccc1,-5,-3,-5,0,20*,-2,-5,
Cc1onc(-c2ccccc2)c1C(=O)NC(=S)NNC(=O)c1ccc(O)cc1O,9,0,95*,6,23*,23*,3,
COC(=O)C1C(O)=C(C=Nc2ccccc2)C(=O)CC1(C)C (configuration not stated),-1,-2,-9,7,0,.,.,
CC1CCCC(NC(=O)CSC2=Nc3ccccc3C3CC=NN23)C1C (configuration not stated),4,2,0,1,-4,.,.,
COc1ccccc1N1CCN(S(=O)(=O)c2ccc([N+](=O)[O-])cc2)CC1,-1,2,.,-25,4,.,.,
